Measured values from PubChem BioAssay (NCI).
About 83,000 compounds went through this panel and 20% of them were active in at least one assay; those are over-represented in the sample as a whole.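 The endpoint reported here, percent growth, reads 100 for growth as untreated, 0 for no net growth and -100 for all cells dead.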 A number with no mark means an inactive call. Active and inactive are the calls of the source.

test system: M14 melanoma; experiment: NCI-60 one-dose screen, 48 h (100 = growth as untreated, 0 = no growth, -100 = all killed); conditions: 10 µM unless noted
Procedure: Growth inhibition of the M14 human tumor cell line is measured as a screen for anti-cancer activity. Cells are grown in 96 well plates and exposed to the test compound for 48 hours. Compounds are tested at a single concentration, which is 10^-5 M for most compounds. The reported endpoint is percent growth (GI% or GIPRCNT), where numbers from 0 - 100% represent growth inhibition, and numbers from -100% - 0 represent cell death. For example, a value of 40 represents 60% growth inhibition. A value of 0 means no net growth occurred over the course of the experiment. A value of -40 indicates 40% of cells at the beginning of the experiment died by the end of the experiment. A value of -100 means all cells are dead at the end of the experiment.
NCI-60 Human Tumor Cell Lines Screen was performed using the standard one-dose NCI protocol, which is described in more detail at https://dtp.cancer.gov/discovery_development/nci-60/default.htm.
Compounds with GIPRCNT values below 10 were considered active. Activity score was based on GIPRCNT using the following formula: […]
Score is 0 for GIPRCNT values of 100 or above, 50 for GIPRCNT values of 0, and 100 for GIPRCNT values of -100.

Point of comparison: `COc1ccc(Cn2c(SC)nc(=O)n(Cc3ccc(Cl)cc3)c2=O)cc1`, growth 98.6%. Against it:
- CCCC1OC(c2ccc(C(C)C)cc2)OCC1CC (stereo not given) — higher, 101%
- Cc1ccc(S(=O)(=O)N2CCC(C(=O)Nc3ccc(F)cc3F)CC2)cc1 — higher, 102%
- COc1cc(Cn2c(SCC(=O)Nc3ccc(Cl)cc3)nc3ccccc3c2=O)cc(OC)c1OC — lower, 74.9%
- COc1ccc2c(c1)C(=O)/C(=C/c1ccc(O)cc1)O2 — lower, 93.4%
- COc1cc(C2CC(c3c(C)[n+]([O-])c4ccccc4[n+]3[O-])=NN2)cc(OC)c1OC (stereo not given) — higher, 101%
- COc1ccc(S(=O)(=O)NCCNc2nccc(-c3c(-c4ccccc4)nc4sccn34)n2)cc1 — lower, 29.4%
- Cc1cccc(-n2c(C)nc3ccc(NC(=O)NCCCl)cc3c2=O)c1 — higher, 98.7%
- CC(=O)Oc1cccc(OC(C)=O)c1OC(C)=O — lower, 95.3%
- O=C(c1ccccc1)C(Cl)C(Cl)c1ccccc1 (stereo not given) — lower, 46.8%
- CSc1nc(-c2cc3ccccc3o2)cc(-c2ccc(Cl)cc2)c1C#N — lower, 67.6%
- COc1ccc(NC(=O)CSc2nc3ccccc3c(=O)n2-c2ccccc2C(F)(F)F)c(OC)c1OC — lower, 97.5%
- O=C(Nc1ccc(F)cc1)c1cc([N+](=O)[O-])ccc1O — lower, 75.7%
- CCCCCCCC/C=C\CCCCCCCCOc1ccccc1CCOP(=O)(O)OCC[N+](C)(C)C — lower, 84.4%
- COc1cc(NCCN=C(N)NC(N)=NC(C)C)c2ncccc2c1 — lower, 88.6%
- O=C(Nc1cc(C(F)(F)F)cc(C(F)(F)F)c1)Nc1ccc(OCc2nnc(-c3ccc(Cl)cc3)o2)c(F)c1 — lower, 18.6%
- COc1cccc(NC(=O)Cn2cc3c(=O)oc4ccccc4c3n2)c1 — higher, 101%
- CCN(CC)P(=O)(N(CC)CC)N(CCCSC/C=C(\C)CC/C=C(\C)CCC=C(C)C)CCCN1CCN(C)CC1 — higher, 107%
- COC(=O)C(CC(=O)c1ccc(-c2ccccc2)cc1)c1ccccc1 (stereo not given) — lower, 42.6%
- Nc1c(C(=O)Nc2cccc(C(F)(F)F)c2)sc2nc3c(cc12)C(O)CCC3 (stereo not given) — lower, 30.9%
- CC(C)CCN(CCCNc1c2c(nc3ccccc13)CCCC2)CCC(C)C — lower, 35.9%
- CN(C)c1nc(N)c(N=O)c(N)n1 — higher, 111%
- CC1Cc2c(N(C)C)ncnc2N(C)c2ccc(O)cc21 (stereo not given) — lower, 73.7%
- COc1ccc(/C=C2\C(=O)N(C(=O)c3csc(NC(C)=O)n3)N=C2C)cc1 — higher, 98.7%
- CN(C)CCCNC(=O)C(c1ccccc1)c1ccccc1 — higher, 101%
- C=CC(=O)N[C@H](/C=C/C(=O)OCC)Cc1ccc(-c2cc(Cl)cc(Cl)c2)cc1 — lower, 88.7%
- CC/C=C\C[C@H](O)C/C=C1/C(=O)C(Cl)=C[C@@H]1C/C=C\CCCC(=O)O — lower, 35.7%
- CSc1ccccc1C#C/C=C\C#Cc1ccccc1N1CCCC1=O — lower, 64.5%
- Cc1ccc(Oc2nc3ccccc3cc2-c2nnc(Cn3c(COc4ccccc4)nc4ccccc43)o2)cc1 — lower, 45.5%
- CCn1cc(C(=O)O)c(=O)c2cc(F)c(N3CCN(S(=O)(=O)c4ccc(OC)c(OC)c4)CC3)cc21 — lower, 44.1%
- CCC1CCc2nc3sc(C(=O)Nc4ccccc4F)c(N)c3cc2C1 (stereo not given) — lower, 44.4%
- O=S(=O)(NCCNc1nccc(-c2c(-c3ccccc3)nc3sccn23)n1)c1ccc(O)cc1 — lower, 35.7%
- COc1cc(C2C=C(C)N=C3SC=CN32)cc(OC)c1OC (stereo not given) — higher, 107%
- C=C1C(=O)O[C@H]2[C@H]1CC/C(COC(=O)NCCc1ccc(OC)cc1)=C\CC[C@@]1(C)O[C@@H]21 — lower, 25.1%
- C=CCOc1ccc(/C(O)=C2\C(=O)C(=O)N(c3nccs3)C2c2ccccc2F)cc1 (stereo not given) — lower, 82.7%

`COc1cc(/C=C/C(=O)c2ccccc2O)ccc1OCCCOc1cc2c(cc1OC)C(=O)N1CCC[C@H]1C=N2` was tested, and the growth was -7.64% (active).
In the case of `CCCS(=O)(=O)c1nc(NC2CC2)cc(-c2ccc3c(ccn3C3CC(C)(C)NC(C)(C)C3)c2)n1`, the growth is reported as -78.2% (active).
In the case of `CC(C)(C)c1cc(-c2nc3ccc(N4CCN(CCO)CC4)cc3[nH]2)cc(C(C)(C)C)c1O`, the growth is reported as -40.5% (active).
With `C=C1C(=O)O[C@H]2[C@H]1CC/C(COC(=O)NCc1cc(OC)cc(OC)c1)=C\CC[C@@]1(C)O[C@@H]21` the growth was -31% (active).
With `O=S(=O)(NCCCNc1nccc(-c2c(-c3ccc(O)cc3)nc3sccn23)n1)c1ccc(F)cc1` the growth was -26.2% (active).
